Test results: PubChem BioAssay AID1533 (PCMD, 2009)
About 45 (0.03%) of roughly 160,000 compounds were called active. Cut-off read from the data, not from the text of the source: active = inhibition mostly above about 34% (no sharp cut-off); inconclusive = no clear call, values can overlap the other calls; inactive = mostly below about 22%. Shown is part of a subset that was picked to be rich in actives.

Each compound was assayed against dTDP-4-dehydrorhamnose reductase (Mycobacterium tuberculosis (strain ATCC 25618 / H37Rv)) + dTDP-4-dehydrorhamnose 3,5-epimerase (Mycobacterium tuberculosis (strain ATCC 25618 / H37Rv)) (UniProt P9WH09+P9WH11) (assay: M. tuberculosis RmlC/RmlD coupled enzyme inhibitors, primary screen, biochemical, compound mixtures, 384-well, from 1536-well plates (AID 1533)). Conditions: RmlC+RmlD coupled enzyme assay, percent inhibition; primary screen in compound mixtures; at 3.6 µM; active compounds read high.
Chain of dTDP-4-dehydrorhamnose reductase (Mycobacterium tuberculosis (strain ATCC 25618 / H37Rv)) + dTDP-4-dehydrorhamnose 3,5-epimerase (Mycobacterium tuberculosis (strain ATCC 25618 / H37Rv)) (P9WH09 whole entry, looked up): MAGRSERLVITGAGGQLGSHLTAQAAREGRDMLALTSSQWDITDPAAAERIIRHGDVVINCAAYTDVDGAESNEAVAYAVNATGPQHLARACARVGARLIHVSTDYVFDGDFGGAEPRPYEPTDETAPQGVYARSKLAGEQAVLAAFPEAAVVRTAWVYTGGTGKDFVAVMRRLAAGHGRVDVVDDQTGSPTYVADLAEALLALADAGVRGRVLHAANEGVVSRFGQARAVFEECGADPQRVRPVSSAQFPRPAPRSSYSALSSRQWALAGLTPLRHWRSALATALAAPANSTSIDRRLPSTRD
Chain of dTDP-4-dehydrorhamnose reductase (Mycobacterium tuberculosis (strain ATCC 25618 / H37Rv)) + dTDP-4-dehydrorhamnose 3,5-epimerase (Mycobacterium tuberculosis (strain ATCC 25618 / H37Rv)) (P9WH11 whole entry, looked up): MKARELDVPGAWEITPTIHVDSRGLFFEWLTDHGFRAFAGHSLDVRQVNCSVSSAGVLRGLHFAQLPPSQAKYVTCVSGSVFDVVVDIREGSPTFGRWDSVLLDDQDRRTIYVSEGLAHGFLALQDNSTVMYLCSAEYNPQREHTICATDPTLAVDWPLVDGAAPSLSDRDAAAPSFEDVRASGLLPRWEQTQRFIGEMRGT

Row | SMILES | inhibition
1 | O=C(NCc1ccncc1)NC12CC3CC(CC(C3)C1)C2 | 4.57% (inactive)
2 | N/C(=N\OC(=O)CCCC(=O)O)c1ncc(C(F)(F)F)cc1Cl | 2.53% (inactive)
3 | CCC(O)C1CCN(Cc2cn(-c3ccc(OC)cc3)nc2-c2cccc(F)c2)CC1 (stereo not given) | -7.8% (inactive)
4 | Cc1nnc2n1N=C(c1ccc3c(c1)NC(=O)CO3)CS2 | -5.45% (inactive)
5 | NS(=O)(=O)c1ccc(NC(=S)NC(=O)c2cccc(Br)c2)cc1 | 4.21% (inactive)
6 | COc1ccccc1Cn1c(CO)nc2ccccc21 | 17.8% (inactive)
7 | CCC(C)(C)NC(=O)C(c1ccc(O)cc1)N(C(=O)Cn1nnc2ccccc21)c1ccc(NC(C)=O)cc1 (stereo not given) | 4.36% (inactive)
8 | COc1ccc(CNC(=O)COC(=O)/C=C/c2ccc(S(=O)(=O)N3CCOCC3)cc2)cc1 | -2.01% (inactive)
9 | CN(c1ccccc1)S(=O)(=O)c1cc(C(=O)OCC(=O)N2CCN(C(=O)c3ccco3)CC2)ccc1Cl | 3.76% (inactive)
10 | CCc1cccc(CC)c1NC(=S)Nc1ccc2cn[nH]c2c1 | -7.83% (inactive)
11 | Cc1cc(N2CCN(c3ccc(F)cc3)CC2)n2ncnc2n1 | 15.1% (inactive)
12 | CCC/C(C)=N\Nc1nc2c(c(=O)n(C)c(=O)n2C)n1C | -3.15% (inactive)
13 | CC(NC(=O)C(=O)Nc1nccs1)c1ccccc1 (stereo not given) | 12.6% (inactive)
14 | CCOC(=O)C1CCN(C(=O)Nc2cccc(OC)c2)CC1 | 1.02% (inactive)
15 | CC(=O)c1c(C)[nH]c(=S)c(C#N)c1-c1ccc(F)cc1 | 10.4% (inactive)
16 | Cc1nc2ccc(NC(=S)N3CCC(C)CC3)cc2nc1C | 12.1% (inactive)
17 | COc1ccc(/C=C/c2nnc(NC(=O)C(C)C)s2)cc1 | 2.36% (inactive)
18 | O=C(CCCl)Nc1ccc(S(=O)(=O)NCc2ccco2)cc1 | 4.49% (inactive)
19 | Cc1cc(=O)oc2cc(OCCC[n+]3ccccc3)ccc12 | 2.56% (inactive)
20 | CCc1cccc(NC(=O)CCNS(=O)(=O)c2cccc3nonc23)c1 | -2.17% (inactive)
